# Experimental data reported in PubChem BioAssay.
# Values joined by “and” are separate entries in the source; they are usually repeats but may differ in a detail not shown here. Equal entries are not always repeated.
# Test system: Fibrinogen (Alexa647-labelled)
# Assay: fibrinogen binders on compound microarrays, profiling panel, artefact control for SMM control-protein annotation, biochemical, small-molecule microarray, 635/667 nm fluorescence (AID 1131);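 also: z-score merges 667 nm fluorescence with per-spot signal-to-noise over triplicate slides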
# Conditions: fibrinogen-A647 binding fluorescence, higher = more signal
row,SMILES,composite z-score
1,C=CCN(CCCC)C(=O)C(c1cccs1)N(CCOCCO)C(=O)/C=C\C(=O)O (stereo not given),-2.44 and -1.32
2,CC(C)[Si]1(C(C)C)OCc2cc(CCCc3cc4c(c(CCc5ccccc5)n3)[Si](C(C)C)(C(C)C)OC4)nc(CCc3ccccc3)c21,-0.551 and 0.0539
3,O=C1[C@H]2[C@H]3[C@H](O)[C@H](O)CC(=NOCc4ccccc4)[C@H]3CC[C@H]2C(=O)N1Cc1ccccc1,-0.908
4,C=CCN(C(=O)C1N(CCOCCO)C(=O)C2C(C(=O)O)C3C=CC21O3)c1ccc(OC)cc1 (stereo not given),-1.13 and -2.1
5,C=CCN(CCCCC)C(=O)C(c1cccs1)N(C(=O)/C=C\C(=O)O)c1c(Cl)cccc1CO (stereo not given),-1.31 and -2.3
6,C=C[C@@H](OC)[C@H](O)c1ccc(OCCO)cc1,-1.95 and -1.4
7,CC(=O)OC[C@H]1O[C@H](C#CC(C)(C)C)C=C[C@@H]1OC(C)=O,0.979
8,C[N+](C)(C)CCCCCCNC(=O)[C@H]1C[C@H]2C(=O)N[C@@H](CCCC[N+](C)(C)C)C(=O)N2[C@H]1c1ccc(O)cc1,-0.112 and -0.705
9,COc1ccc(-c2ccc3c(n2)CCCN3CC(O)CN2CCCc3nc(-c4ccc(Br)cc4)ccc32)cc1 (stereo not given),0.572 and 0.757
10,CC(CO)N1C(=O)[C@@H]2C3C(=O)OCCC=C[C@H]3OC23C=CCN(Cn2nnc4ccccc42)C(=O)[C@@H]13 (stereo not given in full),-0.332 and -0.0118
11,C[C@@]1([C@@H](NC(=O)Cc2ccccc2)c2ccc(-c3ccccc3)cc2)C[C@H]1C1CCCCC1,0.666 and 0.314 and 0.934
12,C=CCN(CCCC)C(=O)C(c1cccs1)N(C(=O)/C=C\C(=O)O)c1c(Cl)cccc1CO (stereo not given),-2.84 and -3.52
13,C=C[C@@H](C)[C@@H](O)c1ccc(OCCO)cc1,-1.87 and -1.43
14,C=CCN(CCCCC)C(=O)C(c1cccs1)N(CCOCCO)C(=O)/C=C\C(=O)O (stereo not given),-1.57 and -1.63
15,CC(C)CCN1CCc2nc(-c3ccccc3)c3c(c2C1)CO[C@@H](C)C3,0.436
16,C=CCN(CCCC)C(=O)C1N(c2ccc(CCO)cc2)C(=O)C2C(C(=O)O)C3C=CC21O3 (stereo not given),-1.01 and -2.98
17,C=C[C@H](OC)[C@@H](O)c1ccc(OCCO)cc1,-2.46 and -1.57
18,C=C[C@H](C)[C@H](O)c1ccc(O)c2ccccc12,-0.22 and -0.58
19,COC(=O)C1=C(C)N(Cc2ccccc2)[C@]23O[C@](C(=O)OC)(C(=O)N2[C@@H]1c1ccccc1)[C@H]1C(=O)N(c2ccccc2)C(=O)[C@H]13,0.77 and 0.267
20,CN1C(=O)C2CC=C([C@H]3Oc4ccccc4S(=O)(=O)N4CCC[C@@H]34)CC2C1=O (stereo not given in full),0.0887 and -1.25

row,SMILES,composite z-score
1,CC(C)=NOC[C@@H](O)COCc1ccco1,-1.83
2,CCOC(=O)NN=C1C[C@@H](O)[C@@H](O)[C@@H]2[C@@H]3C(=O)N(Cc4ccccc4)C(=O)[C@@H]3CC[C@@H]12,0.669
3,COC(=O)C1=C(C)N(Cc2ccccc2)[C@]23O[C@](C(=O)OC)(C(=O)N2[C@@H]1c1ccccc1)[C@H]1CCCC(=O)[C@H]13,0.753 and 0.377
4,C#CCCCON=C1C[C@@H](O)[C@@H](O)[C@@H]2[C@@H]3C(=O)N(C4CCCCC4)C(=O)[C@@H]3CC[C@H]12,0.962
5,C=C[C@@H](OC)[C@H](O)c1ccc(OC)c(O)c1,-0.267 and -0.492
6,CC(C)=NOCc1ccc(-c2cn([C@@H]3COC[C@H]3O)nn2)cc1,-0.4
7,CO[C@@H]1C=CCC(=O)N2CCC[C@H]2C(=O)OC[C@H](C)C(=O)OC[C@H]1C,-1.04
8,CCCCCN1CC=CC23O[C@@H]4C=CCCOC(=O)C4[C@H]2C(=O)N(C(C)CO)[C@@H]3C1=O (stereo not given in full),-0.458 and 0.0661
9,COC(=O)[C@@]1(Cc2ccc(OC)cc2)[C@H]2c3cc(C(=O)N(C)C)n(Cc4ccc(O)c(OC)c4)c3C[C@H]2CN1C(=O)c1ccccc1,0.0218 and 0.962
10,C=CCN(Cc1ccccc1)C(=O)C(c1cccs1)N(C(=O)/C=C\C(=O)O)c1ccc(CCO)cc1 (stereo not given),-1.94 and -2.45
11,CCN1C(=O)[C@H]2[C@H]3[C@H](O)[C@H](O)CC(=NOC)[C@@H]3CC[C@H]2C1=O,0.245
12,C[N+](C)(C)CCCCNC(=O)[C@@H]1C[C@@H]2C(=O)N[C@@H](CCCC[N+](C)(C)C)C(=O)N2[C@@H]1c1cccc(OCCO)c1,-0.355 and 0.553
13,CO[C@H]1COC(=O)CC=C[C@H](C)[C@H](OC)COC(=O)[C@@H](C)COC(=O)CC=C[C@@H]1C,-0.77 and -1.28
14,Cc1cc2c(nc1C)CCCN2CC(O)CN1CCCc2nc(-c3ccc(Br)cc3)ccc21 (stereo not given),0.887 and 0.695
15,COC(=O)C1=C(C)N(Cc2ccccc2)C2=C(C(=O)c3ccccc3)[C@H](c3ccccc3)[C@@](O)(C(=O)OC)C(=O)N2[C@@H]1c1ccccc1,0.435 and -0.0657
16,C#CCN1C(/C=C/c2ccccc2)C(=O)OC[C@H]1c1ccccc1 (stereo not given in full),-0.106 and 0.137
17,COC(=O)[C@@]1(Cc2ccccc2)[C@H]2c3cc(C(=O)N(C)C)n(Cc4ccc(C)c(F)c4F)c3C[C@H]2CN1C(=O)c1ccccc1,0.966 and 1.01
18,CCOC(=O)[C@@H]1CC2O[C@]23C[C@@H]1C(=O)N1CCC[C@@H]1[C@H]3O[Si](C)(C)C(C)(C)C (stereo not given in full),-0.607 and -0.0382
19,C=CCN(CCCCC)C(=O)C(c1cccs1)N(C(=O)/C=C\C(=O)O)c1ccc(CCO)cc1 (stereo not given),-1.39 and -1.21
20,CC(CO)N1C(=O)[C@@H]2C3C(=O)OCCC=C[C@H]3OC23C=CCN(c2ccc4ccccc4c2)C(=O)[C@@H]13 (stereo not given in full),-0.986 and -1.18
